# Test results as given in PubChem BioAssay.
# Where “and” joins values, the source holds several entries; their conditions need not be identical. Equal values may be shown once. Inconclusive results are not listed. Calls of active or inactive are those of the source.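 Rule for the calls, unless noted: active = normalized viability below 100% at a tested concentration; inactive = the rest.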
# What was measured:
# [1] = growth inhibition of DIPG glioma cells, dose response, cell-based, SU-DIPG-XVII, MIPE5.0, CellTiter-Glo, qHTS (AID 1347060; cut-off not given, nearly all actives have AC50 up to about 26 µM;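 note: cells exposed to compound for 48 hours before viability readout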); settings: SU-DIPG-XVII viability, CellTiter-Glo ATP luminescence
# [2] = growth inhibition of DIPG glioma cells, dose response, cell-based, SU-DIPG-XIII, MIPE4.0, CellTiter-Glo, qHTS (AID 1347061; cut-off not given, nearly all actives have AC50 up to about 37 µM;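 note: cells exposed to compound for 48 hours before readout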); settings: SU-DIPG-XIII viability, CellTiter-Glo ATP luminescence
# [3] = growth inhibition of DIPG glioma cells, dose response, cell-based, SU-DIPG-IV, MIPE4.0, CellTiter-Glo, qHTS (AID 1347063; cut-off not given, nearly all actives have AC50 up to about 30 µM;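 note: compound exposure lasted 48 hours before the viability readout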); settings: SU-DIPG-IV viability, CellTiter-Glo ATP luminescence
# [4] = viability loss in pontine glioma line – cell-based, SU-DIPG-XXV, MIPE5.0, CellTiter-Glo, qHTS, dose response (AID 1347065; cut-off not given, nearly all actives have AC50 up to about 26 µM;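 note: cells exposed to compound for 48 hours before ATP readout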); settings: CellTiter-Glo ATP luminescence
# [5] = modifiers of HSF1 nuclear foci, imaging, Selleck Cancer Library (AID 1347162; in the data active = plate-normalised HSF1 focus index below about 0.46); settings: human cells, at 10 µM; SSMD: measured here: HSF1 foci SSMD mean; cell count: measured here: cell number; plate-normalised HSF1 focus index: stronger effect = lower value
# [6] = ovarian cancer cell viability with rucaparib, profiling panel, oncology-focused library, rucaparib conditional (AID 1508598); settings: patient-derived ovarian cancer cells, CellTiter-Glo viability, 144 h, stronger effect = lower value
# [7] = LFS_MB_P medulloblastoma growth inhibition, cell-based, chromothripsis tumors, cisplatin or BGB combos (AID 1671449; in the data active = inhibition above about 80%;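 note: cells exposed for 96 hours; 0% = vehicle DMSO and 100% = killing by high DMSO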); settings: LFS_MB_P medulloblastoma cells, at 0.5 µM, stronger effect = higher value
smiles,measurement,setting,value
C[C@@H]1CN(CC(=O)Nc2ccc3c(c2)Cc2cccc(-c4cc(=O)cc(N5CCOCC5)o4)c2S3)C[C@H](C)O1,AC50,[1],23.5 µM (active)
same,outcome,[2],inactive
same,AC50,[3],13.2 µM (active)
same,AC50,[4],18.6 µM (active)
same,SSMD,[5],2.96
same,cell count,[5],6620
same,plate-normalised HSF1 focus index,[5],1.15 (inactive)
same,viability,"[6]; at 0.000305 µM, OCI-C5x cells, with rucaparib 10 µM, 100% = cells with rucaparib alone",106% (inactive)
same,viability,"[6]; at 0.000305 µM, OCI-C5x cells, without rucaparib",116% (inactive)
same,viability,"[6]; at 0.000305 µM, OCI-P5x cells, with rucaparib 20 µM, 100% = cells with rucaparib alone",111% (inactive)
same,viability,"[6]; at 0.000305 µM, OCI-P5x cells, without rucaparib",119% (inactive)
same,viability,"[6]; at 0.00122 µM, OCI-C5x cells, with rucaparib 10 µM, 100% = cells with rucaparib alone",108% (inactive)
same,viability,"[6]; at 0.00122 µM, OCI-C5x cells, without rucaparib",123% (inactive)
same,viability,"[6]; at 0.00122 µM, OCI-P5x cells, with rucaparib 20 µM, 100% = cells with rucaparib alone",108% (inactive)
same,viability,"[6]; at 0.00122 µM, OCI-P5x cells, without rucaparib",121% (inactive)
same,viability,"[6]; at 0.00488 µM, OCI-C5x cells, with rucaparib 10 µM, 100% = cells with rucaparib alone",112% (inactive)
same,viability,"[6]; at 0.00488 µM, OCI-C5x cells, without rucaparib",129% (inactive)
same,viability,"[6]; at 0.00488 µM, OCI-P5x cells, with rucaparib 20 µM, 100% = cells with rucaparib alone",108% (inactive)
same,viability,"[6]; at 0.00488 µM, OCI-P5x cells, without rucaparib",108% (inactive)
same,viability,"[6]; at 0.0195 µM, OCI-C5x cells, with rucaparib 10 µM, 100% = cells with rucaparib alone",113% (inactive)
same,viability,"[6]; at 0.0195 µM, OCI-C5x cells, without rucaparib",128% (inactive)
same,viability,"[6]; at 0.0195 µM, OCI-P5x cells, with rucaparib 20 µM, 100% = cells with rucaparib alone",104% (inactive)
same,viability,"[6]; at 0.0195 µM, OCI-P5x cells, without rucaparib",108% (inactive)
same,viability,"[6]; at 0.0781 µM, OCI-C5x cells, with rucaparib 10 µM, 100% = cells with rucaparib alone",110% (inactive)
same,viability,"[6]; at 0.0781 µM, OCI-C5x cells, without rucaparib",127% (inactive)
same,viability,"[6]; at 0.0781 µM, OCI-P5x cells, with rucaparib 20 µM, 100% = cells with rucaparib alone",107% (inactive)
same,viability,"[6]; at 0.0781 µM, OCI-P5x cells, without rucaparib",109% (inactive)
same,viability,"[6]; at 0.313 µM, OCI-C5x cells, with rucaparib 10 µM, 100% = cells with rucaparib alone",106% (inactive)
same,viability,"[6]; at 0.313 µM, OCI-C5x cells, without rucaparib",132% (inactive)
same,viability,"[6]; at 0.313 µM, OCI-P5x cells, with rucaparib 20 µM, 100% = cells with rucaparib alone",102% (inactive)
same,viability,"[6]; at 0.313 µM, OCI-P5x cells, without rucaparib",98.9% (active)
same,viability,"[6]; at 1.25 µM, OCI-C5x cells, with rucaparib 10 µM, 100% = cells with rucaparib alone",101% (inactive)
same,viability,"[6]; at 1.25 µM, OCI-C5x cells, without rucaparib",138% (inactive)
same,viability,"[6]; at 1.25 µM, OCI-P5x cells, with rucaparib 20 µM, 100% = cells with rucaparib alone",91.6% (active)
same,viability,"[6]; at 1.25 µM, OCI-P5x cells, without rucaparib",93.8% (active)
same,viability,"[6]; at 5 µM, OCI-C5x cells, with rucaparib 10 µM, 100% = cells with rucaparib alone",106% (inactive)
same,viability,"[6]; at 5 µM, OCI-C5x cells, without rucaparib",132% (inactive)
same,viability,"[6]; at 5 µM, OCI-P5x cells, with rucaparib 20 µM, 100% = cells with rucaparib alone",76.3% (active)
same,viability,"[6]; at 5 µM, OCI-P5x cells, without rucaparib",81.8% (active)
same,inhibition,[7],-5.76% (inactive) and -8.68% (inactive)
